High-throughput results as filed in PubChem.
Pf growth 96h – P. falciparum growth inhibition at 96 hours | hit rate 6.9% among 320,000 | AID 504834 | P. falciparum luciferase reporter growth, 96 h | Potency, µM (doses to about 28.7 µM), usual class: inhibitors
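P. falciparum expressing integrated firefly luciferase grown in erythrocytes (2% hematocrit, 0.05% parasitemia final) with compounds for 96 hours at 37 C, 5% CO2. Growth inhibition read as loss of luminescence after adding luciferase detection reagent.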
CHX counter – affects cycloheximide protein synthesis inhibition readout, counter-screen; hit rate 12% among 300,000; cell reporter, cycloheximide protein synthesis inhibition counterscreen; max response, %; in the data active = max response mostly above about 13%, no sharp cut-off; inactive = mostly below about 14%; also: read at 38.3 µM for the half of the compounds with a filed dose
Marburg entry inh – Marburg virus entry inhibition; Marburg virus pseudotyped entry inhibition, cell reporter; Potency, µM (doses to about 37.8 µM), usual class: inhibitors; hit rate 1.8% among 300,000; AID 540276; calls by dose curve; tested in HEK293 cells
Pf growth 48h – P. falciparum growth inhibition at 48 hours (one generation) | hit rate 5.9% among 310,000 | Potency, µM (top dose mostly 28.7 µM), actives largely listed as inhibitors | P. falciparum luciferase growth in erythrocytes, 48 h
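Luminescence readout; reporter = integrated firefly luciferase in P. falciparum. RBC culture at 2% hematocrit, 0.1% parasitemia final, 37 C/5% CO2; decreased signal taken as growth inhibition.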
Shiga toxin inh – Shiga toxin inhibition; Vero cells, Shiga toxin protein synthesis inhibition reporter; inhibition, % at 38.7 µM; hit rate 9.2% among 290,000; AID 2315; in the data active = inhibition mostly above about 28%, no sharp cut-off; inactive = mostly below about 43%
Lassa entry inh – blocks Lassa virus binding to or entry into cells. Lassa virus pseudotype entry inhibition, cell reporter. Potency, µM (highest dose often 37.9 µM), most hits filed as inhibitors. hit rate 1.2% among 300,000. AID 540256; calls by dose curve; tested in HEK293 cells; also: nearly all actives have a fitted effect of over 50% in size
Large screens that a line does not name were inactive. The list is not random: actives were taken first. Their share in the collection is about 19%. Unless noted, calls follow the shape of the dose curve; as a rule, active = well fitted inhibition curve with a large enough effect; inconclusive = small, poorly fitted or top-dose-only effect, or another doubt; inactive = no such curve, though single readings can be large or run the other way.

COCCNC(=O)c1noc2c1CCc1cc(OC)ccc1-2	Pf growth 96h inconclusive, CHX counter 35, Lassa entry inh inconclusive
O=C(CSc1ccccc1)NC1=NCCS1	CHX counter 22
COc1ccccc1N1C(=O)NC(=O)/C(=C/c2ccc3c(c2)Cc2ccccc2-3)C1=O	Shiga toxin inh 45
COc1ccc(-n2c(=O)c(CCC(=O)N(C)Cc3cccs3)nc3ccccc32)cc1	Pf growth 96h inconclusive, Marburg entry inh inconclusive, Pf growth 48h 13µM (no result: CHX counter, Shiga toxin inh)
O=C(CSc1nnnn1C1CCCC1)Nc1ccccc1N1CCOCC1	none
O=C(c1ccccc1)N1CCN(C(=O)c2nn3c(C(F)(F)F)cc(-c4ccccc4)nc3c2Br)CC1	Marburg entry inh inconclusive, Pf growth 48h 8.3µM
CCOC(=O)Cc1csc(NC(=O)c2cnc3scc(C)n3c2=O)n1	Lassa entry inh inconclusive (no result: Pf growth 96h, CHX counter, Pf growth 48h, Shiga toxin inh)
O=C(CSc1nnnn1C1CCCC1)Nc1ccccc1F	CHX counter 13, Shiga toxin inh 31 (no result: Marburg entry inh, Lassa entry inh)
Cc1ccc2c(c1)COc1c3ccc(C(=O)N4CCCCC4)cc3nn1-2	CHX counter 34 (no result: Marburg entry inh, Lassa entry inh)
CC1CN=C(NC(=O)c2cccc([N+](=O)[O-])c2)S1 (configuration not stated)	CHX counter 28, Shiga toxin inh 26 (no result: Marburg entry inh, Lassa entry inh)
O=C(COc1ccc([N+](=O)[O-])cc1)N/N=C/c1ccccn1	none
Cc1nc2ccc([N+](=O)[O-])cc2s1	none
O=C(NN=C1CCC(=NNC(=O)c2ccccn2)CC1)c1ccccn1	CHX counter 55, Marburg entry inh inconclusive, Shiga toxin inh 51
CN(C)S(=O)(=O)c1cccc(NC(=O)CCCSc2ccccc2)c1	Pf growth 96h inconclusive, Marburg entry inh inconclusive, Lassa entry inh inconclusive
O=C(O)c1ccccc1NC(=O)c1ccccc1Nc1ccccc1	none (no result: Marburg entry inh, Lassa entry inh)
CN(CC(=O)Nc1ccccc1Cl)C(=O)COC(=O)/C=C/c1ccc(C(F)(F)F)cc1	Pf growth 48h inconclusive (no result: Marburg entry inh, Lassa entry inh)
CCN1CCCC1CNC(=O)c1ccc2c(c1)N(Cc1ccccc1F)C(=O)c1ccccc1S2(=O)=O (configuration not stated)	Pf growth 48h 9.28µM (no result: Marburg entry inh, Lassa entry inh)
COc1ccc(N=c2ssnc2Cl)cc1	CHX counter 18, Shiga toxin inh 37
Cc1cc(C)n(CC2CC(=O)N(c3ccc(F)c(Cl)c3)C2=O)n1 (configuration not stated)	Pf growth 48h inconclusive
Cc1cc(N2CCOCC2)n2nc(C)c(-c3ccccc3Cl)c2n1	Pf growth 96h 5.2µM, Pf growth 48h inconclusive (no result: Marburg entry inh, Lassa entry inh)
Cn1cc(/C=C2\SC(=O)N(c3ccccc3)C2=O)c2ccccc21	CHX counter 19, Marburg entry inh inconclusive
COc1ccc(O)c(C(=O)CC(=O)c2ccc(F)cc2)c1	CHX counter 20.4, Marburg entry inh 12.6µM, Lassa entry inh 10µM (no result: Pf growth 48h)
Cc1cc(=O)oc2cc(OCC(=O)c3ccc4c(c3)NC(=O)CO4)ccc12	Marburg entry inh inconclusive, Lassa entry inh inconclusive
CCc1ccc(-c2csc(NC(=O)C3=NN(c4ccccc4)C(=O)CC3)n2)cc1	Pf growth 96h inconclusive, Marburg entry inh inconclusive
CCOc1cc2[nH]c(=O)n(CCCCC(=O)NC3CCCCCC3)c(=O)c2cc1OCC	Pf growth 48h inconclusive (no result: Pf growth 96h)
Cc1noc(C)c1COC(=O)c1csc2c1CCC(C)C2 (configuration not stated)	Pf growth 96h inconclusive, Marburg entry inh inconclusive, Pf growth 48h 12µM (no result: CHX counter, Shiga toxin inh)
O=c1[nH]c2ccc(S(=O)(=O)Nc3cc(Cl)ccc3O)cc2o1	none (no result: Pf growth 96h, CHX counter, Pf growth 48h, Shiga toxin inh)
O=C(CNc1cccc(Cl)c1)c1ccc(Cl)cc1	Pf growth 96h inconclusive, Marburg entry inh inconclusive, Pf growth 48h inconclusive
O=C1NC2(CCCCC2)C(=O)N1/N=C/c1ccccc1Br	CHX counter 22.9, Pf growth 48h 3.29µM (no result: Marburg entry inh, Lassa entry inh)
COC(C(=O)N/N=C(\C)c1ccc(C)cc1)c1ccccc1 (configuration not stated)	Pf growth 96h inconclusive, CHX counter 11
CCOc1ccccc1NC(=O)CC1Nc2ccccc2NC1=O (configuration not stated)	Pf growth 96h 3.3µM, Marburg entry inh inconclusive, Pf growth 48h 2.3µM
CSc1ccc(/C=C/C(=O)N2CCCN(C)CC2)cc1	CHX counter 23, Shiga toxin inh 52, Lassa entry inh inconclusive
Cc1ccc(NC(=O)c2noc3c2CCc2ccccc2-3)cc1	CHX counter 34, Shiga toxin inh 47, Lassa entry inh inconclusive (no result: Pf growth 48h)
CCCCCCn1c(NCC)nc2c1c(=O)n(C)c(=O)n2C	Pf growth 96h inconclusive, Marburg entry inh inconclusive, Pf growth 48h 3.29µM, Lassa entry inh inconclusive
COc1cc(N/C(=N/S(=O)(=O)c2ccccc2)c2ccccc2)ncn1	CHX counter 46, Marburg entry inh inconclusive, Shiga toxin inh 68
O=C(NC1CCCCC1)c1ccc(S(=O)(=O)N2CCOCC2)cc1	Lassa entry inh inconclusive
COc1ccc(CNC(=O)c2cnn(-c3ccc(F)cc3)c2-n2cccc2)cc1	none (no result: Pf growth 96h, CHX counter, Marburg entry inh, Pf growth 48h, Shiga toxin inh)
O=C1NC(=S)/C(=C\c2ccc(-c3ccccc3Cl)o2)S1	Shiga toxin inh 31
O=C(Nc1ccc2c(c1)OCCO2)c1ccc(CN2CCOCC2)cc1	Pf growth 96h inconclusive, CHX counter 50, Shiga toxin inh 73
CC(C)(C)c1ccc(Oc2ccc(N)cn2)cc1	Pf growth 96h inconclusive (no result: Marburg entry inh, Lassa entry inh)
CCC(Sc1nncn1C)C(=O)Nc1cc(C)on1 (configuration not stated)	Pf growth 48h inconclusive
Cc1ccc(NC(=O)C(C)Sc2nc(=O)cc(N)n2-c2ccccc2)cc1 (configuration not stated)	none (no result: Pf growth 48h)
COc1ccc([C@@H]2C[C@H]3CN(Cc4ccccc4OC)C(=O)[C@]34CCCN24)cc1C	none (no result: Marburg entry inh, Lassa entry inh)
Cc1ccc(NC(=O)N2CCC(NC(=O)c3cccc(C)c3)CC2)cc1	Pf growth 96h 10µM, Pf growth 48h inconclusive
N/C(=N\OC(=O)COc1ccccc1)c1cccnc1	none (no result: Lassa entry inh)
CCCCN(C)C1CCN(C(=S)Nc2ccc(OCC)cc2)CC1	none
COc1ccc(S(=O)(=O)N2CCN(C(=O)CCNC(=O)c3ccccc3Cl)CC2)cc1	Pf growth 96h inconclusive, Marburg entry inh inconclusive, Pf growth 48h inconclusive (no result: CHX counter, Shiga toxin inh)
COc1ccc2nc(NC(=O)C3CCN(S(=O)(=O)c4cccs4)CC3)sc2c1	Marburg entry inh inconclusive, Pf growth 48h 13.1µM, Lassa entry inh 14.6µM (no result: Pf growth 96h)
O=[N+]([O-])c1ccc(N2CCN(c3ccccn3)CC2)c(Cl)c1	Pf growth 96h inconclusive, Pf growth 48h inconclusive, Shiga toxin inh 58.7 (no result: Lassa entry inh)
O=C(O)c1ccc(/C=N/NC(=O)c2ccc(F)cc2)cc1	none
COc1cccc(C2=CC(c3ccc(OC)c(OC)c3OC)n3nnnc3N2)c1 (configuration not stated)	CHX counter 35, Shiga toxin inh 92
O=C1c2ccncc2C(=O)N1c1cccc(Cl)c1	Pf growth 96h inconclusive
Cc1ccc(NC(=O)COC(=O)CN2C(=O)NC3(CCCC3)C2=O)cc1Cl	none (no result: CHX counter, Marburg entry inh, Shiga toxin inh, Lassa entry inh)
Cc1c(C(=O)N2CCCCC2)sc(NC(=O)c2ccco2)c1C#N	none
CCO[C@H]1OC(C(=O)NC2CC2)=C[C@@H](c2ccc(Br)cc2)[C@@H]1CCCO	none (no result: Marburg entry inh, Lassa entry inh)
CC(C)(C)c1ccc(OCC(=O)N/N=C/c2ccc(N3CCOCC3)cc2)cc1	Pf growth 96h inconclusive, Lassa entry inh 0.092µM
COc1ccc(/C=C2\SC(=O)N(CCNC(=O)C3CC4C=CC3C4)C2=O)cc1 (configuration not stated)	CHX counter 57.8, Marburg entry inh inconclusive, Shiga toxin inh 101.2, Lassa entry inh inconclusive
COCc1c(C(=O)OCC(=O)N2c3ccccc3NC(=O)C2(C)C)oc2ccccc12	Pf growth 96h 11.7µM, Marburg entry inh inconclusive, Pf growth 48h inconclusive
O=C(CN(Cc1ccccc1)S(=O)(=O)c1ccc(S(=O)(=O)N2CCOCC2)cc1)Nc1ccccc1	Marburg entry inh inconclusive
